Screening results: PubChem, National Center for Advancing Translational Sciences (NCATS)
TRHR enhancer: qHTS for Small Molecule Agonists and Allosteric Enhancers of Human TRH Receptor: Primary Screen for Enhancers; Thyrotropin-releasing hormone receptor (Homo sapiens), P34981; TRHR cells, fluo-8 calcium fluorescence, EC20 TRH enhancement; enhancement, % at 2 µM; 0.66% of 360,000 active; in the data active = enhancement above about 30%
Target sequence (P34981 whole entry, looked up): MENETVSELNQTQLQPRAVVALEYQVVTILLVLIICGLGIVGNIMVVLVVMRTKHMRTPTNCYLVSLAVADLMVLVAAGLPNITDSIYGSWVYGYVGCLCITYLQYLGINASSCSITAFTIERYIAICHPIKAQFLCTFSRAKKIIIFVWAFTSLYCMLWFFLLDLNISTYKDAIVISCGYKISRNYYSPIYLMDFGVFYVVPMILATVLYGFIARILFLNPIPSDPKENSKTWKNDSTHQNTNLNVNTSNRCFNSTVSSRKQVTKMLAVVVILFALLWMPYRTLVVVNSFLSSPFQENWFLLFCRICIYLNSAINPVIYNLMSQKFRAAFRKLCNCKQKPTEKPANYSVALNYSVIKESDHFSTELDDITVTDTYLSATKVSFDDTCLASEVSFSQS
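Enhancer read-out: after compound pinning and an initial kinetic agonist-mode read, an EC20 of TRH (10 nM final) was injected and fluo-8 calcium signal (Ex 480/Em 530) followed at 1 s/cycle for 100 cycles in TRHR-expressing cells.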
D1 ag: Allosteric Agonists of the Human D1 Dopamine Receptor: qHTS | D(1A) dopamine receptor (Homo sapiens), P21728 | HEK293 T-REx D1 cells, calcium flux, agonist mode | activation, % at 2 µM | 1% of 360,000 active
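Inducible HEK293 T-REx D1 cells, force-coupled to calcium signalling, were plated at 4000 cells/well with tetracycline and held overnight at 30 C. After no-wash calcium dye loading, compound-evoked calcium rise over 180 s flagged agonists.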
D1 PAM: Potentiators of Human D1 Dopamine Receptor: qHTS | D(1A) dopamine receptor (Homo sapiens), P21728 | HEK293 TREx D1 cells, calcium flux, dopamine EC20 potentiation | potentiation, % at 10 µM | 0.036% of 360,000 active | AID 504651, 2011; in the data active = potentiation above about 30%
TRHR ag: qHTS for Small Molecule Agonists and Allosteric Enhancers of Human TRH Receptor: Primary Screen for Agonists | Thyrotropin-releasing hormone receptor (Homo sapiens), P34981 | TRHR cells, calcium flux fluo-8, FDSS agonist mode | activation, % at 2 µM | 0.18% of 360,000 active | AID 493084, 2011
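Steps: seed TRHR cells overnight; add fluo-8 no-wash Ca dye, RT 30 min–1.5 h; record 10 s baseline; pin-transfer compounds; monitor fluorescence 1 cycle/s for the agonist window. Calcium increases flag candidate agonists.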
D1 antag: Antagonist of Human D 1 Dopamine Receptor: qHTS | D(1A) dopamine receptor (Homo sapiens), P21728 | HEK293 TREx D1 cells, calcium flux, dopamine EC80; stronger effect = lower value | activity change, negative = inhibition, % at 10 µM | 3.2% of 360,000 active; in the data active = activity change below about -30%
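Calcium flux readout: force-coupled, inducible Hek293 Trex D1 line, cells induced overnight at 30 C with tetracycline, dye-loaded 30–90 min at RT. Antagonism scored against EC80 dopamine challenge given 180 s after compound.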
Glioma ERSR ind: qHTS for Inducers of the Endoplasmic Reticulum Stress Response (ERSR) in Human Glioma: qHTS | U87-MG GRP78 promoter luciferase reporter, 16 h | Potency, µM, hits mostly activators | 0.02% of 420,000 active; active = well fitted activation curve with a large enough effect; also: series mostly up to about 76 µM; nearly all actives have a fitted effect of over 35% in size
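Stably transfected U87-MG glioma cells carrying a GRP78-based luciferase sensor; 16 h compound incubation. Luminescence end-point read 10 min after Bright-Glo addition at room temperature.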
Numbers stand for hits; . = inactive; / = no result shown. This is a sample that favours compounds with a hit; in the whole collection about 4% have one here. Rule as the data show it, unless noted: active = activation above about 30%; inactive = the rest.

SMILES | TRHR enhancer | D1 ag | D1 PAM | TRHR ag | D1 antag | Glioma ERSR ind
Cc1nc2ccc(NC(=O)c3ccc(Cl)s3)cc2s1 | . | . | / | . | . | .
COc1ccc(/C=C/C(=O)OCC(=O)NCCC2=CCCCC2)cc1 | . | . | . | . | -36.5 | .
CCCN(C(=O)c1cc2c(Cl)nc3ccccc3c2s1)c1cccc(C)c1 | 39.9 | . | . | . | . | .
CC1C(=O)N2CCCc3cc(S(=O)(=O)N4CCN(c5ccc(F)cc5)CC4)cc1c32 (configuration not stated) | . | . | . | . | -46.1 | .
COC(=O)c1ccc(COc2ccccc2/C=N/NS(=O)(=O)c2ccccc2)cc1 | . | . | . | . | -51 | .
Cc1c(/C=N/Nc2ccc([N+](=O)[O-])cn2)c2ccccc2n1Cc1ccccc1 | . | . | . | . | . | .
O=C(Nc1ccc(Cc2ccncc2)cc1)c1ccc(N2CCOCC2)c([N+](=O)[O-])c1 | . | . | . | . | -44.1 | .
CCOC(=O)CCCCN(Cc1ccccc1F)S(=O)(=O)c1ccc(F)c(C(=O)Nc2cc(Cl)cc(Cl)c2)c1 | . | 32.0 | . | . | . | .
CCC(=O)Nc1ccc(Cl)c(NC(=S)NC(C)=O)c1 | . | . | . | . | . | .
Nc1cccc(CP(=O)(c2ccccc2)c2ccccc2)c1 | 31 | . | . | . | . | .
COc1ccc(Br)cc1CNC(=O)C1CCCN(S(=O)(=O)N2CC(C)CC(C)C2)C1 (configuration not stated) | . | . | . | . | -33 | .
O=C(c1cccc(N2CCCC2=O)c1)N1CCN(c2ccccc2)CC1 | . | . | . | . | -31 | .
COc1ccc(C(=O)NCCSC2CCCCC2)cc1 | . | . | . | . | -42.9 | .
COc1cc(OC)cc(C(=O)Nc2ccccc2N2CCOCC2)c1 | . | . | . | . | . | .
NC(=O)NOCc1ccc(Cl)cc1Cl | . | . | . | . | . | .
Cc1ccc(NC(=O)N2CCN(S(=O)(=O)c3ccccc3)CC2)cc1 | . | . | . | . | . | .
CCn1cc(NC(=O)Nc2ccccc2C(=O)OC)c(C(N)=O)n1 | . | . | . | . | . | .
CCC(CC)NCc1ccc2c(c1)c1ccccc1n2CC | . | 60.3 | . | . | . | .
COc1cc(OC)c(/C=C2\SC(=O)N(CC(=O)Nc3ccccc3F)C2=O)c(OC)c1 | . | . | . | . | . | .
CCOC(=O)C1=C(CSc2nc(C)ccc2C#N)OC(N)=C(C#N)C1c1cccc(OC)c1OC (configuration not stated) | . | . | . | . | -70 | .
O=C(COc1ccccc1)NC(=S)Nc1ccc2c3c(cccc13)CC2 | . | . | . | . | . | .
CCOC(=O)C1CCCN(c2c(N3CCC(N4CCCCC4)CC3)c(=O)c2=O)C1 (configuration not stated) | . | . | / | . | -33 | .
CC1CCN(CCCOc2ccc(Cl)cc2Br)CC1 | . | . | . | . | . | .
CC[n+]1ccc(/C=C/c2c[nH]c3ccccc23)cc1 | . | 64 | . | . | . | .
Oc1ccc(C23CC4CC(CC(C4)C2)C3)cc1O | . | . | . | . | . | .
SMILES | TRHR enhancer | D1 ag | D1 PAM | TRHR ag | D1 antag | Glioma ERSR ind
O=C(NCCc1ccc(Cl)cc1)c1cccnc1 | . | . | . | . | . | .
COC(=O)c1ccc(NC(=O)COc2ccccc2C(=O)Nc2ccccc2)cc1 | / | / | / | / | / | .
Cc1cc(OCC(=O)Nc2ccncc2)ccc1Br | . | . | . | . | -32.1 | .
COc1ccc(CC(=O)NCC(=O)NCc2cc(=O)n(C)c(=O)n2C)cc1 | . | . | . | . | . | .
CN1C[C@H](C(=O)N[C@]2(C)O[C@@]3(O)[C@@H]4CCCN4C(=O)[C@H](Cc4ccccc4)N3C2=O)CC2c3cccc4[nH]cc(c34)C[C@H]21 (some centres not stated) | . | . | . | . | -62 | .
COc1ccccc1N1CCN(C(=O)c2cccc(S(=O)(=O)N3CCCCCC3)c2)CC1 | . | . | . | . | -42 | .
COc1cccc(/C(O)=C/c2nc3ccc(C(=O)NCCc4cccc(C)c4)cc3[nH]c2=O)c1 | . | 46 | . | . | -41 | .
CC(C(=O)Nc1ccc2c(c1)OCCO2)n1nnc(-c2ccccc2)n1 (configuration not stated) | . | . | . | . | -53 | .
CCOC(=O)C1(CCc2ccccc2)CCN(Cc2cc(OC)c(OC)cc2OC)CC1 | . | . | . | . | -37 | .
CCCCCn1ccc(=N)cc1 | 36 | . | . | . | . | .
CC(OC(=O)c1cc2ccccc2cc1O)C(=O)Nc1ccc(S(N)(=O)=O)cc1 (configuration not stated) | . | . | . | . | . | .
CCN(CC)S(=O)(=O)c1cccc(-c2nnc(SCCOc3ccccc3C)o2)c1 | . | 33 | . | . | . | .
O/N=C(/CCc1ccccc1)c1ccc2c(c1)OCCO2 | . | . | . | . | -41.4 | .
N#C/C(=C/c1ccc(Sc2nc3ccccc3[nH]2)o1)c1cccc(F)c1 | . | . | . | . | . | .
COc1ccc(C(=O)Nc2cccc(/C(C)=N/NC(=O)c3ccc([N+](=O)[O-])cc3)c2)cc1OC | . | . | . | . | -33.5 | .
CCOc1ccc(-c2c(C(=O)N/N=C/c3ccsc3)nnn2-c2nonc2N)cc1 | . | 37.5 | . | . | . | .
COc1cc(-c2noc(C)c2-c2ccc3[nH]ccc3c2)cc(OC)c1OC | . | . | . | . | . | .
COc1ccc(NC(=O)Cc2noc3ccc(C)cc23)cc1Cl | . | . | . | . | -31 | .
COc1ccc(OC)c(S(=O)(=O)N(C)CC(=O)Nc2ccccc2OC)c1 | . | . | . | . | -81.8 | .
Cc1ccc(NC(=O)C[n+]2ccn(C3=C([O-])c4ccccc4C3=O)c2)cc1 | . | . | . | . | -41.2 | .
O=C(Cc1cccs1)NNC(=S)NCc1ccc(Cl)cc1 | . | . | . | . | . | .
NC(=O)c1ccc(S(=O)(=O)N2CCSCC2)cc1 | . | . | . | . | . | .
O=S(=O)(Nc1ccc(-c2ccc3nncn3n2)cc1)c1ccccc1F | . | . | . | . | . | .
CCOc1ccccc1NC(=O)c1sc(-n2nc(C)c(CCC(C)C)c2C)nc1C | . | . | . | . | . | .
O=C(Cc1ccccc1)Nc1ccc(NC(=O)c2cccs2)cc1 | . | . | . | . | -30.3 | .
CN(C)c1ncc(C(=O)NCc2ccc(Cl)cc2)cn1 | . | . | . | . | . | /
